Shown are actives, neighbours in structure and some others; about 5.5% of the full set was active somewhere.
RORg inh: qHTS for inhibitors of ROR gamma transcriptional activity | Nuclear receptor ROR-gamma (Mus musculus), P51450 | Drosophila S2 Gal4-RORgamma UAS-luciferase reporter, 20 h | Potency, µM (doses to about 53.6 µM), most hits filed as inhibitors | 310,000 tested, 5.4% active; further: nearly all actives have a fitted effect of over 60% in size
Target sequence (P51450 whole entry, looked up, the tested form may be a part): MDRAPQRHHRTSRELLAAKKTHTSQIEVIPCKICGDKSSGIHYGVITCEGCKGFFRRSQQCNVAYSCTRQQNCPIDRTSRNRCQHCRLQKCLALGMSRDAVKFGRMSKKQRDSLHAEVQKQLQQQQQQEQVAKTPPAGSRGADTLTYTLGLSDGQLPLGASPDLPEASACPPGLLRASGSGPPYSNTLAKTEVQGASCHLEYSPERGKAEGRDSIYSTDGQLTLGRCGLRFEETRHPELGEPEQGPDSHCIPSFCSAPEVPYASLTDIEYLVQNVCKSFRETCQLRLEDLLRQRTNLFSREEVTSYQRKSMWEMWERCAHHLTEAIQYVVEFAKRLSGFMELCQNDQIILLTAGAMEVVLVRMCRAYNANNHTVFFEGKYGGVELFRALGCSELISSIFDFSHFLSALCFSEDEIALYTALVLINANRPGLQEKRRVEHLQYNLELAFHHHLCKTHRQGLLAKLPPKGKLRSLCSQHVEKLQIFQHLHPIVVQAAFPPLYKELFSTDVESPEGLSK
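Schneider cells (Drosophila), stable Gal4 DBD–ROR gamma + UAS-luc; 1 hr cmpd preincubation; Cu2+ induction 700 uM final; 20 hr ambient; luminescence.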
CBFb RUNX1 block: qHTS Assay for Compounds Blocking the Interaction Between CBF-beta and RUNX1 for the Treatment of Acute Myeloid Leukemia. Runt-related transcription factor 1 (Homo sapiens) + Core-binding factor subunit beta …. AID 1477, 2009. Potency, µM (titrated, usually from 59.8 µM), usual class: inhibitors. 230,000 tested, under 10 active. AlphaScreen CBFb-His/RUNX1-biotin binding, biochemical
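Bead-based AlphaScreen assay; binding partners His-tagged CBF-beta and biotinylated RUNX1 at 30 nM each. Compound exposure 15 min after a 20-min protein preincubation; bead step 90 min; all steps at room temperature.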
MBNL1 CUG block: qHTS Assay for Inhibitors of MBNL1-poly(CUG) RNA binding | 280,000 tested, 0.036% active | Muscleblind-like protein 1 (Homo sapiens), Q9NR56 | TR-FRET MBNL1-His/biotin-(CUG)12 binding, 665/545 ratio | Potency, µM (top dose mostly 57.5 µM), most hits filed as inhibitors; active means well fitted inhibition curve with a large enough effect in the signal ratio, with a control signal flat, not every such curve was filed as active; inconclusive means small, poorly fitted or top-dose-only effect, or effect the other way, or a change in a side signal; inactive means no such curve, though single readings can be large or run the other way; the % refers to the signal ratio
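Compound titration spanned 92 nM–58 uM against the MBNL1-His/biotin-(CUG)12 complex. After 60 min at room temperature with 5 nM streptavidin-XL665 and 0.055 ng/ul terbium anti-His, ratiometric 665/545 nm emission (Ex 340 nm) normalized to controls.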
Gal4-VP16 FLuc: VP16 counterscreen qHTS for inhibitors of ROR gamma transcriptional activity; Drosophila S2 Gal4-VP16 UAS-luciferase, luminescence, 20 h; 310,000 tested, 3.5% active; AID 2546, 2010; Potency, µM (doses to about 53.6 µM), actives largely listed as inhibitors;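 further: Gal4-VP16 expression switched on by copper sulfate through the metallothionein promoter; nearly all actives have a fitted effect of over 50% in size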
CtBP-E1A inh: qHTS Assay for Inhibitors of the CtBP/E1A Interaction. AlphaScreen GST-E1A/His-CtBP binding, 1536-well; active compounds read low. activity change, % (no concentration beside the values). 340,000 tested, 0.49% active. CtBP / adenovirus E1A interaction (AlphaScreen). AID 651724, 2012; in the data active means activity change below about -65%; inconclusive means mostly about -30% to -63%
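Homogeneous bead-based format: GST-tagged E1A captured on glutathione donor beads, His-tagged CtBP on nickel acceptor beads; compounds precede bead addition by 2 h at 37 °C.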
Six1-Eya2 inh: qHTS Assay for Inhibitors of the Six1/Eya2 Interaction. Homeobox protein SIX1 (Homo sapiens) + Protein phosphatase EYA2 (Homo sapiens), …. AlphaScreen GST-Six1/His-Eya2 binding, biochemical; active compounds read low. activity change, % (test concentration not listed). 360,000 tested, 0.56% active; in the data active means activity change below about -65%; inconclusive means mostly about -30% to -63%
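AlphaScreen with GST-Six1 and His-Eya2 (5X mix: 250 nM and 500 nM), glutathione donor and nickel acceptor beads; buffer 50 mM Tris pH 8.0, 300 mM NaCl, 1 mM TCEP; 1 h at 37 C in the dark.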
Hits are given with their value; n = inactive; u = inconclusive; x = not tested or not shown; [ ] = another dose, or the depositor's remark. Unless noted, the call rests on the fitted dose curve; in most records, active means well fitted curve in the direction sought with a large enough effect; inconclusive means small, poorly fitted or top-dose-only effect, or another doubt; inactive means no such curve, though single readings can be large; an effect the other way counts as inactive or inconclusive.

SMILES	RORg inh	CBFb RUNX1 block	MBNL1 CUG block	Gal4-VP16 FLuc	CtBP-E1A inh	Six1-Eya2 inh
CCOc1ccccc1NC(=O)C1=C(C)NC(=S)NC1c1cccs1 (stereo unspecified)	6.3µM	n	n	20µM	n	n
Cc1cc2nc3s/c(=C/c4ccc(-c5ccccc5C(=O)O)o4)c(=O)n3c2cc1C	n	x	n	n	x	u
Cc1ccc(-c2ccc(/C=N/NC(=S)Nc3ccccc3)o2)cc1[N+](=O)[O-]	0.89µM	n	n	13µM	n	n
O=C(CCc1ccccc1)NC(c1cccs1)c1cc(Cl)c2cccnc2c1O (stereo unspecified)	0.63µM	n	n	0.79µM	n	n
Cc1sc2nc(CN(C(=O)c3cccs3)C3CCCC3)[nH]c(=O)c2c1C	11µM	n	n	u	n	n
O=C(CNc1cccc2ccccc12)N/N=C/C=C/c1ccco1	13µM	n	x	u	x	n
CC(C)(C)c1ccc(CC(=O)N2CCC2(C)C(=O)NS(=O)(=O)c2cccc(F)c2)cc1 (stereo unspecified)	x	x	x	x	n	n
COc1ccc2[nH]c3c(N4CCN(Cc5ccc6c(c5)OCO6)CC4)ncnc3c2c1	n	n	n	u	u	-65
Cc1ccc(/C=C2\SC(=S)N(CCCC(=O)Nc3cc(C)on3)C2=O)cc1	0.794µM	x	n	u	n	n
Cc1cc(N/N=C/c2ccc(O)cc2)nc(NS(=O)(=O)c2ccccc2)n1	n	n	n	u	u	-73
Cn1c(/C(C#N)=C/c2cccc(O)c2)nc2ccccc21	n	n	n	n	n	n
Cc1ccccc1NC(=O)COC(=O)c1ccc(S(C)(=O)=O)c([N+](=O)[O-])c1	14µM	n	u	u	n	n
CC(C)Oc1cccc(NC(=O)C2(C)CCN2C(=O)C(C)C)c1 (stereo unspecified)	x	x	x	x	n	n
Cc1cc(C(=O)CCl)c(C)n1CCc1ccccc1	n	n	n	n	n	n
CCC(C)C(NC(=O)OC(C)(C)C)C(=O)NC1COC2CC(n3cc(F)c(=O)[nH]c3=O)OC12 (stereo unspecified)	n	n	x	n	x	x
Cn1c(-c2ccco2)n[nH]c1=S	u	n	n	n	n	n
COc1ccc(OC)c(NC(=O)C2(C)CCN2Cc2ccc(SC)cc2)c1 (stereo unspecified)	x	x	x	x	n	n
C/C(=N\NC(=S)NC1CCCCC1)c1ccc(Cl)c(Cl)c1	1.41µM	n	n	2.82µM	n	n
CCCC(=O)N(Cc1cc(=O)[nH]c2ccccc12)c1cccc(C)c1	n	x	n	n	n	n
C/C(N)=C(/C#N)C(=O)COC(=O)CNC(=O)c1ccc(Cl)cc1Cl	n	n	n	n	n	n
CCOC(=O)N1CCC(N(CCN(C)C)C(=S)Nc2cccc(Cl)c2)CC1	n	n	n	n[10 µM]	n	n
CCOC(=O)C1Oc2ccccc2C(c2ccoc2)=C1C(=O)OC (stereo unspecified)	n	n	x	n	n	n
CC(NC(=S)NNS(=O)(=O)c1cccc([N+](=O)[O-])c1)c1ccccc1 (stereo unspecified)	7.1µM	x	u	6.3µM	n	n
O=C(NC(=S)Nc1ccccc1N1CCCCC1)c1ccco1	3.16µM	n	u	3.98µM	n	u
S=c1[nH]nc(COc2ccccc2)n1/N=C/c1cccs1	u	n	n	7.1µM	n	n
SMILES	RORg inh	CBFb RUNX1 block	MBNL1 CUG block	Gal4-VP16 FLuc	CtBP-E1A inh	Six1-Eya2 inh
Cc1ccc(OCCCn2ccnc2)c(Br)c1	u	x	n	u	x	n
C[C@@H]1C[C@](C)(C(=O)c2ccco2)C=C1c1ccco1	n	n	x	n	x	x
Cc1cc(C)cc(NS(=O)(=O)c2ccc(NC(=S)NC(=O)c3cccs3)cc2)c1	0.794µM	n	n	1µM	n	n
O=C(Nc1ccc(-n2ccc(C(F)(F)F)n2)cc1)Nc1cccc(Cl)c1	u	n	n	17.8µM	x	x
O=C(NCCS(=O)(=O)N1CCN(c2ccccc2)CC1)c1cccc(F)c1	x	x	x	x	n	n
NC(=O)C1CC2(NC(=O)NC2=O)c2cc(F)ccc2O1 (stereo unspecified)	n	x	x	n	x	x
O=C(CN(CC1CCCO1)C(=O)CNS(=O)(=O)c1ccccc1)NCCc1ccccc1 (stereo unspecified)	n	x	n	n	n	n
O=C(N/N=C/c1ccco1)C1COc2ccccc2O1 (stereo unspecified)	n	n	n	n	n	n
C(=N\Nc1ccccn1)/c1ccc2c(c1)OCCO2	13µM	n	n	u	n	n
O=S(=O)(Nc1cc(Sc2cccc3cccnc23)c(O)c2ccccc12)c1ccccc1	1.3µM	x	u	2.8µM	x	x
CO[C@H]1COC(=O)CCC[C@H](C)[C@@H](OC)COC(=O)C/C=C\[C@@H]1C	n[10 µM]	n[13.1 µM]	x	n[10 µM]	x	x
O=C(NCCc1ccccc1)c1ccccc1F	u	n	n	u	n	n
CC(=O)Nc1ccccc1/C=C/c1ccc2c(C)cc(C)c(O)c2n1	7.94µM	n	n	7.94µM	n	n

Screening data as filed in PubChem.
